Test results: PubChem BioAssay AID1508600 (Functional Genomics Laboratory (NCATS/FGL), 2020)
In all, about 53,000 sequences went through this assay and about 3,700 (7%) were called active. The sample as a whole holds a higher share of actives than the screen did. Unmarked numbers belong to inactive results.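 How the source made its calls: active means gene knockdowns whose robust z-score for IL-1 alpha signal is at least 2 or at most -2, so actives lie on both sides; inactive means the rest.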

Assay: Components of the Cytosolic LPS Sensing Pathway: Gene Identification via Genome-wide siRNA Screen;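 further: robust z of the log signal after scaling to non-targeting control siRNA wells of the plate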
Conditions: RAW264.7 macrophages, IL-1a HTRF, actives lie on both sides, screened at 100 nM (by protocol), cells primed 5 h with Pam3CSK4 first
Summary of the method: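 Using IL-1a HTRF as read-out, the screen measured release from RAW264.7 cells after 48h siRNA knockdown (100 nM), 5 h Pam3CSK4 priming and 24 h cytosolic LipidA. Values were expressed relative to negative-control wells as robust z-scores.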
Work on CGGAUUCACAAGAACACCUTT against Pramel12 yielded a z-score of -0.157.
In the case of GGAAACAGCAUCAUCAUGUTT against Snrpg, the z-score is reported as -2.28 (active).
GGUGUCUCUGAAUGAUGGCTT against 1810009J06Rik gave a z-score of 0.499.
Work on GUUCGCUGAACACGUCUUCTT against Hpcal1 yielded a z-score of 0.549.
For GCCAAAAGGAGGACAUACCTT against Mylk3, the z-score was 1.08.
GGACUUCAUAUUAGCAUGUTT against Plbd2 showed a z-score of -1.27.
Sequence CCGGAGCUUUAUUGACACGTT against Rbm19 has a z-score of 1.15.
With GGAGCUAAGGGAACAAUUATT against Psmc6 the z-score was -2.1 (active).
For GCAGCAACAUUCUUUGGAUTT against Adk, the z-score was 0.986.
With GCAAAGAAGUGUAUGUGUUTT against Olfr273 the z-score was 0.0336.
Sequence GGCUCAAAUACAGGAAAUUTT against Tmem45b has a z-score of 0.498.
For CUUUAUGGGUCGUGGAGGATT against Hnrnpa3, the z-score was -1.12.
For “GGUAUCAAGGUGAAGUUGATT against Septin1”, the z-score was 0.776.
In the case of GCCACCCUUCUGGAGAUUCTT against Gm6787, the z-score is reported as 1.49.
For GGAAUUCUGACGUGAAGAATT against Olfr13, the z-score was -0.987.
In the case of GGAUCAAAUAACAAUGACATT against Hfm1, the z-score is reported as -0.567.
Sequence CCCAUAAGGGUGAAAUUCGTT against Tax1bp1 has a z-score of 0.444.
In the case of GCGAUUAACGGAUCGUACCTT against Letmd1, the z-score is reported as 0.192.
With GGACUGUUGAAUAAAACCUTT against Rnps1 the z-score was -2.29 (active).
For GGCAUUUCAUAGAGAGAAUTT against LTO1, the z-score was -2.21 (active).
Work on GGUUAUUCAAAAAUGCAACTT against Rcor1 yielded a z-score of -0.559.
Sequence GUCAUGAGAUUGAAUACAATT against Olfr569 has a z-score of -0.0298.
CCUUUUUGCUGAAUGUGGATT against Aard gave a z-score of 0.798.
In the case of CCUGGUACAAGGAACCAGUTT against Zim1, the z-score is reported as 0.285.
With GGUGAUUAGCAAUCAUCAGTT against Zfp942 the z-score was -0.295.
GCAAUUGAAAGUGAACAAUTT against Olfr1360 gave a z-score of -0.935.
Work on GGCAGAAAUCCAUCAGAGATT against Rtkn2 yielded a z-score of -0.349.
With GCACUCUGUUCAGCUAAAATT against Tafa3 the z-score was 2.16 (active).
GGAGAGCUCUAUGGAUCGATT against Fgf16 showed a z-score of 0.784.
With GGGCGUAGAAACAGCAACUTT against Ushbp1 the z-score was -2.14 (active).
With GCCUAAAAACUCUAAAUCUTT against Mmut the z-score was -0.0189.
For GGAAAUGCGUCAAAAGACUTT against H2az1, the z-score was 0.04.
For GGCUCGGUAUCGUUUUUCATT against Arl3, the z-score was 0.841.
Sequence GGCCUGUGGAAGAAAUACGTT against Pdhb has a z-score of 1.82.
GGACGUGGAAAACCACAGUTT against Nphp4 showed a z-score of 0.0474.
With CCACUAUGUUCUGUGGCAATT against Olfr736 the z-score was -2.33 (active).
In the case of GGAGCUGAGCAGUGAUGAATT against Snx29, the z-score is reported as -2.08 (active).
Work on CCGUUCCAUCAUUAAGACCTT against Tssk2 yielded a z-score of 0.359.
In the case of GGUUAUCUUUGGGACUUAATT against Lrmp, the z-score is reported as -1.66.
GCUGAUCCUCUCCCUUCAUTT against Tas2r131 showed a z-score of -0.463.
With GGUAGUCUGAACACUCUAATT against Msto1 the z-score was 0.427.
CCGUGAAUUUGGAUGAUGGTT against T2 showed a z-score of -1.98.
For GCCUGUUUAGAAUUAGAGATT against Plekhs1, the z-score was 0.135.
Sequence GGAUGUUAAAGCAAGUGUATT against Olfr1153 has a z-score of 0.169.
Sequence GCAGCAGUUGGCUAAAACATT against Bbof1 has a z-score of -1.14.
With CCCAGGUAGAGACAUUGCUTT against 6330444E15Rik the z-score was -1.89.
Sequence GCCACGUCUGAACACUUCATT against Vamp8 has a z-score of 0.873.
AGUGUAACUGCAGAAGCCUTT against Olfr207 showed a z-score of -1.3.
CAGCGAUCCAAGUACCUGGTT against Mbp gave a z-score of 0.568.
CCAUCAAGCGAUUUGUGGUTT against Rnf103 gave a z-score of -0.156.
With GGCCUUAAAAUACCUUUGATT against Srpx the z-score was 1.12.
CCCUGGGUGUACAAGUCCUTT against Slc25a41 showed a z-score of -0.084.
Sequence CGCAUCAUAAUGAUUGUGATT against Matn2 has a z-score of -0.269.
With GCUUUGGUGCACUUGCUUUTT against Akr1c13 the z-score was 2.2 (active).
In the case of GGAGACUUAGAAAAAGACUTT against Olfr1426, the z-score is reported as 1.17.
Sequence CCGAGUAUAUCUAUAAUAGTT against Ear14 has a z-score of -0.607.
Work on GGAAAACUGCGUUUGGAAATT against Neil3 yielded a z-score of 0.387.
Sequence GUAUUAAGACCAAACAGAUTT against Olfr623 has a z-score of -0.497.
With GGGCUUCACCCUCAUACAATT against Pirt the z-score was 2.26 (active).
For GACUCCCAGCUGGCUAUGATT against Ifna9, the z-score was 0.583.
GAUUAAUAGUGGUUUCUGATT against Olfr1219 showed a z-score of -0.219.
For GGCCAUCAUAUCACCAUUUTT against Rcsd1, the z-score was 1.6.
With GCACCGACCACCAAAUCUATT against Prol1 the z-score was 0.65.
In the case of GGAACUCACACAGAACCAATT against Bloc1s6, the z-score is reported as 6.84 (active).
Work on GCAGUUUCUAAUGAAGGUUTT against Ppp2r5a yielded a z-score of 0.416.
In the case of GCUAUCUAGAGCCAAGAGCTT against Bahcc1, the z-score is reported as 2.27 (active).
GGAAUUUUCAAGGAACAAUTT against Il1rapl2 showed a z-score of -1.8.
CCUAUUGAUUGUAUAUCCATT against Emc2 gave a z-score of -0.429.
In the case of GCGAUCACUUUUCAAGUUUTT against Rnf139, the z-score is reported as 0.0177.
With GGAAGGAACUCAAGAAGACTT against Ifrd1 the z-score was 2.13 (active).
For GGUGAAGUCUUACCUAUACTT against Aacs, the z-score was -0.598.
With CCAAUAAAAGUGCACACCUTT against Actb the z-score was 2 (active).
Work on “GCAGCGAGGUUAUCAGUAATT against Sox8” yielded a z-score of -0.554.
In the case of GGAUUUUCGAUUCUCUUACTT against Glg1, the z-score is reported as 2.25 (active).
For CGACCACAUGAGGAUGCAUTT against Zbtb20, the z-score was -0.974.
For GGUGGCCGUGAAGAAGAUCTT against Mapk4, the z-score was -0.902.
Work on GGAAGAUCUGAAGUCAAUCTT against Mvk yielded a z-score of -1.08.
Work on GCGUGUCUUGCUCUUUUGATT against Usp22 yielded a z-score of -1.21.
GGUCGCUGGAGACCUUAGUTT against Hjurp showed a z-score of -1.88.
In the case of GGAGUUAAACCACUCAAGATT against Ceacam11, the z-score is reported as -0.262.
In the case of GGAAAGAUCAUGGACAAGUTT against Dtna, the z-score is reported as 2.06 (active).
In the case of GGGAAUUAUGGGCUUACCGTT against 4931414P19Rik, the z-score is reported as -0.414.
GGAUAUCCUUACAAGGACCTT against Tmco3 showed a z-score of -0.646.
Sequence GCCCAUUAUGAAACUGAAGTT against Nfatc3 has a z-score of 1.45.
In the case of GGAGUUCACUGUGCUGAUGTT against Ppbp, the z-score is reported as -0.536.
With GGUGUUAACAAAAUGUACCTT against Phyh the z-score was 2.54 (active).
Sequence CGAGGUGCUAAUCUGGCCUTT against Dctpp1 has a z-score of 0.241.
Sequence GCAAUGCGACGUGCUCUAUTT against Trim67 has a z-score of 0.136.
CCGAAUUUCUCCUAUUGGGTT against Olfr106-ps showed a z-score of -0.241.
With CCUGUUUAGCAUCUGGGAGTT against Gpr1 the z-score was 6.24 (active).
GGCAGACCCAUAAUUAAUCTT against Arsk gave a z-score of -0.567.
For GGCUUGUUUUGCCCAGAUGTT against Olfr398, the z-score was -2.94 (active).
GGGAUUCAUACUACUUAACTT against Olfr304 gave a z-score of 1.32.
For GCUUAAGGAUCCAUAAUGUTT against Musk, the z-score was 0.981.
GCAAACGACGAAAGUCCAATT against Usp49 showed a z-score of -1.63.
Work on CGAGAGCUAAAAAGAGUAATT against Chd1 yielded a z-score of 0.42.
For GGAAAUCGAAUGAAUAACCTT against Klf12, the z-score was 3.45 (active).
Work on GUUCUUUUUCUUCGGUUCCTT against Olfr1020 yielded a z-score of 0.769.
GGAGUUCGACAUUAGCGGATT against Ehf showed a z-score of 0.0965.
Work on GGUCAUCAGCUCUAUGAGCTT against Fry yielded a z-score of 0.0787.
GGAUAAGGUAAUCUCGGUATT against Olfr710 showed a z-score of -0.472.
For GGACAAAAACAAACAUGAGTT against Vwa3a, the z-score was -0.665.
For GGUGUUAGCUUCUCAAAAUTT against Cltrn, the z-score was 0.497.
In the case of “CACUGAACAGAUCAGAGCATT against Fam189b”, the z-score is reported as -2.44 (active).
Sequence AGGAAUGCCCAGGUCUCAGTT against Lst1 has a z-score of -1.07.
With GCCUACUCCCAAGAGGAAATT against Gprc5a the z-score was 2.32 (active).
Sequence GGUUGAUGAUAGCUCUGAATT against Opn1mw has a z-score of -0.22.
With GCUAGGAGAACCUACAUACTT against Adcy4 the z-score was -0.368.
